Experimental data from PubChem BioAssay AID1159580 (chemical genetic matrix, 2015).
Screen size: about 5,500 compounds; about 2,000 (36%) were called active. Inconclusive results (about 18%) are left out. No stated cut-off is given here; in the data, active means normalized growth mostly below about 0.91 (no sharp cut-off); inconclusive means no clear call, values can overlap the other calls; inactive means mostly above about 0.92. Some of the results follow.

Assay: chemical genetic growth profiling, strain panel (AID 1159580);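 further: tested at 20 µM; growth read once vehicle control cultures reached saturation at 30 °C; 1 = growth at the plate median or of vehicle wells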
Details: growth OD

Measured: normalized growth

NC[C@H]1O[C@H](O[C@H]2[C@H](O)[C@@H](O[C@H]3O[C@H](CO)[C@@H](O)[C@H](N)[C@H]3O)[C@H](N)C[C@@H]2N)[C@H](N)C[C@@H]1O
inactive: S. cerevisiae deletion strains, locus YJR075W, strain HOC1, stronger effect = lower value 1.01 | S. cerevisiae deletion strains, locus YKL009W, strain mrt4, stronger effect = lower value 1.02 | S. cerevisiae deletion strains, locus YKL068W, stronger effect = lower value 0.998 | S. cerevisiae deletion strains, locus YKL085W, strain MDH1 (second series), stronger effect = lower value 1 | S. cerevisiae deletion strains, locus YKL085W, strain MDH1, stronger effect = lower value 1 | S. cerevisiae deletion strains, locus YKL160W, strain elf1, stronger effect = lower value 0.959 | S. cerevisiae deletion strains, locus YKL190W, strain CNB1, stronger effect = lower value 0.994 | S. cerevisiae deletion strains, locus YKR001C, strain vps1, stronger effect = lower value 0.968 | S. cerevisiae deletion strains, locus YKR026C, strain gcn3, stronger effect = lower value 1.02 | S. cerevisiae deletion strains, locus YKR091W, strain srl3, stronger effect = lower value 1.01 | S. cerevisiae deletion strains, locus YLL001W, strain dnm1, stronger effect = lower value 0.987 | S. cerevisiae deletion strains, locus YLL026W, stronger effect = lower value 1.01 | S. cerevisiae deletion strains, locus YLL041C, strain sdh2, stronger effect = lower value 1.01 | S. cerevisiae deletion strains, locus YLR027C, strain aat2, stronger effect = lower value 1 | S. cerevisiae deletion strains, locus YLR039C, strain RIC1, stronger effect = lower value 1.01 | S. cerevisiae deletion strains, locus YLR058C, strain SHM2, stronger effect = lower value 0.994 | S. cerevisiae deletion strains, locus YLR102C, strain apc9, stronger effect = lower value 1.01 | S. cerevisiae deletion strains, locus YLR113W, strain HOG1, stronger effect = lower value 0.978 | S. cerevisiae deletion strains, locus YLR221C, strain rsa3, stronger effect = lower value 0.998 | S. cerevisiae deletion strains, locus YLR258W, strain gsy2, stronger effect = lower value 1.01 | S. cerevisiae deletion strains, locus YLR262C, strain YPT6 (second series), stronger effect = lower value 0.973 | S. cerevisiae deletion strains, locus YLR262C, strain YPT6, stronger effect = lower value 1.05 | S. cerevisiae deletion strains, locus YLR268W, strain sec22, stronger effect = lower value 1.04 | S. cerevisiae deletion strains, locus YLR320W, strain mms22, stronger effect = lower value 1 | S. cerevisiae deletion strains, locus YLR330W, strain CHS5, stronger effect = lower value 1.01 | S. cerevisiae deletion strains, locus YLR342W, strain FKS1 (second series), stronger effect = lower value 1.02 | S. cerevisiae deletion strains, locus YLR342W, strain FKS1, stronger effect = lower value 1.01 | S. cerevisiae deletion strains, locus YLR357W, strain rsc2, stronger effect = lower value 0.991 | S. cerevisiae deletion strains, locus YLR370C, strain arc18, stronger effect = lower value 1.03 | S. cerevisiae deletion strains, locus YLR371W, strain rom2, stronger effect = lower value 1.02 | S. cerevisiae deletion strains, locus YLR384C, strain iki3, stronger effect = lower value 1.02 | S. cerevisiae deletion strains, locus YLR418C, strain cdc73, stronger effect = lower value 0.986 | S. cerevisiae deletion strains, locus YML016C, strain PPZ1, stronger effect = lower value 0.996 | S. cerevisiae deletion strains, locus YML032C, strain rad52, stronger effect = lower value 1.02 | S. cerevisiae deletion strains, locus YML120C, strain ndi1, stronger effect = lower value 1.01 | S. cerevisiae deletion strains, locus YML124C, strain tub3, stronger effect = lower value 1.01 | S. cerevisiae deletion strains, locus YMR058W, strain fet3, stronger effect = lower value 1 | S. cerevisiae deletion strains, locus YMR078C, strain ctf18, stronger effect = lower value 1.01 | S. cerevisiae deletion strains, locus YMR125W, strain sto1, stronger effect = lower value 1.01 | S. cerevisiae deletion strains, locus YMR129W, stronger effect = lower value 1.01 | S. cerevisiae deletion strains, locus YMR205C, strain PFK2, stronger effect = lower value 0.965 | S. cerevisiae deletion strains, locus YMR223W, strain ubp8, stronger effect = lower value 0.988 | S. cerevisiae deletion strains, locus YMR231W, strain pep5, stronger effect = lower value 0.996 | S. cerevisiae deletion strains, locus YMR307W, strain GAS1, stronger effect = lower value 1.01 | S. cerevisiae deletion strains, locus YNL067W, strain RPL9B, stronger effect = lower value 0.99 | S. cerevisiae deletion strains, locus YNL071W, strain lat1, stronger effect = lower value 1.01 | S. cerevisiae deletion strains, locus YNL128W, strain TEP1, stronger effect = lower value 0.995 | S. cerevisiae deletion strains, locus YNL153C, strain GIM3, stronger effect = lower value 0.994 | S. cerevisiae deletion strains, locus YNL183C, strain NPR1, stronger effect = lower value 0.933 | S. cerevisiae deletion strains, locus YNL209W, strain ssb2, stronger effect = lower value 1.01 | S. cerevisiae deletion strains, locus YNL233W, strain BNI4, stronger effect = lower value 1.01 | S. cerevisiae deletion strains, locus YNL248C, strain rpa49, stronger effect = lower value 0.956 | S. cerevisiae deletion strains, locus YNL250W, strain rad50, stronger effect = lower value 1.01 | S. cerevisiae deletion strains, locus YNL271C, strain bni1, stronger effect = lower value 1 | S. cerevisiae deletion strains, locus YNL298W, strain CLA4, stronger effect = lower value 0.998 | S. cerevisiae deletion strains, locus YNL307C, strain MCK1, stronger effect = lower value 1.01 | S. cerevisiae deletion strains, locus YNL322C, strain KRE1 (second series), stronger effect = lower value 1 | S. cerevisiae deletion strains, locus YNL322C, strain KRE1, stronger effect = lower value 1.01 | S. cerevisiae deletion strains, locus YNR049C, strain mso1, stronger effect = lower value 1.02 | S. cerevisiae deletion strains, locus YNR052C, strain pop2, stronger effect = lower value 1.01 | S. cerevisiae deletion strains, locus YOL006C, strain TOP1, stronger effect = lower value 1.02 | S. cerevisiae deletion strains, locus YOL012C, strain htz1 1.38 | S. cerevisiae deletion strains, locus YOL147C, strain pex11, stronger effect = lower value 1.01 | S. cerevisiae deletion strains, locus YOR001W, strain rrp6, stronger effect = lower value 1.05 | S. cerevisiae deletion strains, locus YOR061W, strain CKA2, stronger effect = lower value 1.01 | S. cerevisiae deletion strains, locus YOR069W, strain VPS5, stronger effect = lower value 1.01 | S. cerevisiae deletion strains, locus YOR070C, strain gyp1, stronger effect = lower value 1.02 | S. cerevisiae deletion strains, locus YOR080W, strain dia2, stronger effect = lower value 1.01 | S. cerevisiae deletion strains, locus YOR083W, strain WHI5, stronger effect = lower value 0.959 | S. cerevisiae deletion strains, locus YOR106W, strain vam3, stronger effect = lower value 0.964 | S. cerevisiae deletion strains, locus YOR136W, strain idh2, stronger effect = lower value 0.993 | S. cerevisiae deletion strains, locus YOR144C, strain elg1, stronger effect = lower value 1.01 | S. cerevisiae deletion strains, locus YOR184W, strain ser1, stronger effect = lower value 0.99 | S. cerevisiae deletion strains, locus YOR231W, strain MKK1, stronger effect = lower value 0.971 | S. cerevisiae deletion strains, locus YOR265W, strain rbl2, stronger effect = lower value 1.03 | S. cerevisiae deletion strains, locus YOR270C, strain vph1, stronger effect = lower value 0.943 | S. cerevisiae deletion strains, locus YOR290C, strain snf2, stronger effect = lower value 0.987 | S. cerevisiae deletion strains, locus YOR316C, strain cot1, stronger effect = lower value 1.01 | S. cerevisiae deletion strains, locus YPL051W, strain arl3, stronger effect = lower value 0.988 | S. cerevisiae deletion strains, locus YPL055C, strain LGE1, stronger effect = lower value 0.974 | S. cerevisiae deletion strains, locus YPL078C, strain atp4, stronger effect = lower value 0.959 | S. cerevisiae deletion strains, locus YPL106C, strain sse1, stronger effect = lower value 1.03 | S. cerevisiae deletion strains, locus YPL240C, strain hsp82, stronger effect = lower value 1.02 | S. cerevisiae deletion strains, locus YPL256C, strain CLN2, stronger effect = lower value 0.968 | S. cerevisiae deletion strains, locus YPR119W, strain clb2, stronger effect = lower value 1.01 | S. cerevisiae deletion strains, locus YPR141C, strain kar3, stronger effect = lower value 1.01 | S. cerevisiae deletion strains, locus YPR163C, strain tif3, stronger effect = lower value 1.02 | S. cerevisiae deletion strains, locus YPR167C, strain met16, stronger effect = lower value 1.01 | S. cerevisiae deletion strains, strain wtn01, stronger effect = lower value 1.01 | S. cerevisiae strains, strain wild type, stronger effect = lower value 0.998
